# The whole screen tested about 340,000 compounds, of which about 12,000 (3.5%) were called active. A call without a number means that no potency is given here. About 18% were inconclusive and are not listed. Calls come from the whole dose curve; as a rule, active = well fitted inhibition curve with a large enough effect; inconclusive = small, poorly fitted or top-dose-only effect, or another doubt; inactive = no such curve, though single readings can be large or run the other way. Many of the other results were omitted from the sample, so actives are more common in it than they were.
# Experiment: qHTS Assay for Inhibitors of Hepatitis C Virus (HCV)
# Details: Huh7.5.1 HCVcc-Cre infection, luciferase reporter, 44 h; series mostly up to 41.8 µM
# Outline: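 Cells (1,000/well) were plated 4 h before compound, then infected with HCVcc-Cre virus (~0.5 moi). After 44 h further culture, infection was read as luciferase luminescence following a 15 min substrate incubation at room temperature.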
# Potency is the fitted concentration of half-maximal effect.
Compound,Potency,"activity change, negative = inhibition"
COC(=O)c1c(NC(=O)C2CC(C)=C(C)CC2C(=O)O)sc2c1CCCCC2 (stereo not given),inactive,
Nc1nc(NCCCN2CCOCC2)nc(Nc2ccccc2)c1[N+](=O)[O-],inactive,
CCCCn1c(N)c(N(CCC(C)C)C(=O)CC2OC(=O)c3ccccc32)c(=O)[nH]c1=O (stereo not given),inactive,
N=c1n(CCc2ccccc2)c2ccccc2n1Cc1ccccc1F,12.6 µM (active),
CC(=O)c1c(C)oc2ccc(NS(=O)(=O)c3ccc(C(=O)O)cc3)cc12,inactive,
COc1cc(OC)c(OC)cc1/C=N/Nc1ncnc2c1[nH]c1ccc(C)cc12,inactive,
Fc1ccc2cnc(-c3ccccc3)cc2c1,inactive,
O=C(Nc1ccc(N2CCN(C(=O)c3ccccc3)CC2)c(Cl)c1)c1cccnc1,11.2 µM (active),
O=C(NCc1ccc2c(c1)OCO2)c1c(-c2ccsc2)sc2ccccc12,inactive,
CN(C(=O)COC(=O)c1nc(Cl)ccc1Cl)C1CCS(=O)(=O)C1 (stereo not given),inactive,
CC(=O)Nc1ccc(-c2csc(NC=C3C(=O)OC(C)(C)OC3=O)n2)cc1,inactive,
CCOc1cc(C(=S)N2CCOCC2)ccc1OS(=O)(=O)c1ccc(Br)cc1,10 µM (active),
O=C(NCc1ccccc1Cl)C(=O)NCC1CCCN1S(=O)(=O)c1cccs1 (stereo not given),inactive,
Cn1c(CCN2CCCC2)nc2cc(NS(=O)(=O)c3ccccc3)ccc21,inactive,
N#Cc1ccc(C(=O)Nc2nc(-c3cccs3)c(C(=O)C(F)(F)F)s2)cc1,11.2 µM (active),
O=C(CCNC(=O)c1ccc(Br)cc1)Nc1cccc(S(=O)(=O)N2CCCCC2)c1,inactive,
CCN1C(=O)N[C@@H](c2ccccc2)C(C(=O)OC)=C1C,inactive,
N#CCN(C(=O)COC(=O)C1CC2CCCC(C1)C2=O)c1ccccc1 (stereo not given),inactive,
O=C(/C=C/NNC(=O)c1cccc(Br)c1)c1ccccc1,10 µM (active),
Nn1c(SCC(=O)NC2CCCc3ccccc32)nnc1C1CC1 (stereo not given),inactive,
CCn1c(NCCc2ccc(OC)c(OC)c2)nc2c1c(=O)n(C)c(=O)n2C,11.2 µM (active),
COc1ccc(CCNC(=O)CSc2nc3[nH]ncc3c(=O)n2-c2cccc(C(F)(F)F)c2)cc1OC,inactive,
CCc1noc(C)c1C(=O)Nc1nc2ccc(OC)cc2s1,inactive,
C=CCn1c(=O)n(C)c2c(=O)n(C)c(=O)n(C)c21,inactive,

Compound,Potency,"activity change, negative = inhibition"
CC(C)(Oc1ccc(Cl)cc1)C(=O)OCC(=O)NCCc1ccc(S(N)(=O)=O)cc1,inactive,
CCCCCCSc1ccc(-c2nc3ccc(Cl)cn3c2NCc2ccccc2)cc1,inactive,
CC(C)Oc1ccc(S(=O)(=O)N2CCOCC2)cc1NC(=O)C1CSC2(C)CCC(=O)N12 (stereo not given),inactive,
COc1c(C)cc(C(=O)C2CCCN(S(=O)(=O)c3c(C)noc3C)C2)cc1C (stereo not given),10 µM (active),
CC(C)(C)OC(=O)NCCCCCNC(=O)c1[nH]cnc1C(=O)Nc1nccs1,inactive,
O=C(N/N=C/c1ccoc1)c1ccc(Cl)cc1Cl,inactive,
COc1cccc(NC(=O)CS(=O)(=O)c2cn(CC(=O)N3CCOCC3)c3ccccc23)c1,inactive,
COc1ccc(N2CCN(S(=O)(=O)c3cc4c5c(c3)C(C)C(=O)N5CCC4)CC2)cc1 (stereo not given),,0.733% [at 8.37 µM] (inactive)
COCCN(CCOC)S(=O)(=O)NC[C@H]1O[C@@H](n2cnc3c(N)ncnc32)[C@H](O)[C@@H]1O,inactive,
CCN(CC)S(=O)(=O)c1ccc(NC(=O)c2cnc(C)cn2)cc1,inactive,
Cc1ccc(C)c(NC(=O)C(c2ccccc2)N2CCN(CC(=O)NC3CC3)CC2)c1 (stereo not given),inactive,
CCc1nc(NCCO)c(C#N)c2c1CCCC2,inactive,
COC(=O)[C@]1(C)CCC[C@@]2(C)C3CC[C@]4(OC(C)=O)C[C@@]3(CCC21)CC4=NO (stereo not given in full),inactive,
CCOC(=O)c1c(C)[nH]c2c1-c1ccccc1C(=O)C2=O,2.51 µM (active),
CCC(C)n1c(-c2cc(OC)c(OC)c(OC)c2)nc2nc3ccccc3nc21 (stereo not given),15.8 µM (active),
COc1ccc(NC(=O)N2CCC3(CC2)OCCO3)c(OC)c1,inactive,
CCCCCCCN=C(C)c1ccccc1O,inactive,
Cc1sc(NC(=O)C2=COCCO2)c(C#N)c1C,inactive,
Cc1ccc(NC(=O)C(C)OC(=O)C2CC3CCCC(C2)C3=O)cc1S(=O)(=O)N1CCOCC1 (stereo not given),inactive,
NC(N)=N/N=C/c1ccc(OCc2ccc(Cl)cc2Cl)cc1,11.2 µM (active),
CCc1cc2c(SCC(=O)Nc3ncc(Cl)c(C)c3Cl)ncnc2s1,inactive,
Cc1ccc(S(=O)(=O)N(Cc2cc3ccccc3[nH]c2=O)CC2CCCO2)cc1 (stereo not given),inactive,
CCN(Cc1cc2cc(C)ccc2[nH]c1=O)S(=O)(=O)c1ccccc1,11.2 µM (active),
CC1CCCCC1NC(=O)NC(=O)COC(=O)C1=NN(c2ccccc2)C(=O)CC1 (stereo not given),inactive,

Compound,Potency,"activity change, negative = inhibition"
O=C(Nc1cccc(-c2cccc(Cl)c2)c1)C1CCN(C2CCC2)CC1,12.6 µM (active),
Cc1ccc(N(Cc2cc3ccccc3[nH]c2=O)C(=O)c2cccs2)cc1,inactive,
O=C(COC(=O)c1ccccn1)NNC(=O)c1ccc(Br)cc1,inactive,
CCOC(=O)c1c(NC(=O)CSc2nnc(C)c(=O)[nH]2)sc2c1CCC2,inactive,
O=C(c1ccccc1)c1ccc(OCC(O)CN2CCCC2)cc1 (stereo not given),inactive,
CCCCNc1nc2c(c(=O)n(C)c(=O)n2C)n1Cc1cccc(OC)c1,6.31 µM (active),
CN1CCN(c2ccc(NC(=O)c3ccccc3)cc2)CC1,inactive,
COc1ccc(S(=O)(=O)N(C)C[C@H]2Oc3ccc(NS(=O)(=O)c4cccs4)cc3CC(=O)N([C@H](C)CO)C[C@H]2C)cc1,inactive,
COC(=O)C1=C(c2ccc(F)cc2F)C[C@@H]2CC[C@H]1N2C(=O)NC1CC1,inactive,
Cc1noc(C)c1C(=O)OC(C)C(=O)Nc1ccc2c(c1)OCO2 (stereo not given),inactive,
O=C(NCc1ccc2c(c1)OCO2)c1cc([N+](=O)[O-])ccc1N1CCOCC1,inactive,
NC(=O)COC(=O)/C=C/c1ccc2ccccc2n1,inactive,
COc1ccc(-n2c(-c3ccc(OC)c(OC)c3)n[nH]c2=S)cc1,inactive,
O=C(N[C@@H](Cc1ccccc1)C(=O)OCc1ccccc1)c1nc[nH]c1C(=O)NC1CCNCC1,inactive,
CCCSc1nc2sc3c(c2c(=O)n1-c1ccc(OC)cc1)CCN(C)C3,11.2 µM (active),
N#Cc1ccc(CN2CCN(CC(=O)Nc3ccccc3C(=O)NC3CC3)CC2)cc1,inactive,
Cc1nc2ccccc2c2oc(C(=O)NCCCN3CCC(C)CC3)cc12,inactive,
Nc1ccc2[nH]c(=S)sc2c1,inactive,
CCN(Cc1ccccc1)S(=O)(=O)c1cc2c3c(c1)CCN3C(=O)CC2,inactive,
Cc1cc(NC(=O)CSc2nc3ccccc3n2CC(C)C)no1,inactive,
Cc1ccc(NC(=O)C2CCCN(S(=O)(=O)c3c(C)noc3C)C2)c(C)c1 (stereo not given),inactive,
COc1ccc(-n2nnnc2SCc2nc(N)nc(N3CCOCC3)n2)cc1,inactive,
CN1CCOC1c1ccc(C2OCCN2C)cc1 (stereo not given),inactive,
Cc1csc(=O)n1CCC(=O)OCC(=O)NNC(=O)c1ccc(Br)cc1,inactive,

Compound,Potency,"activity change, negative = inhibition"
Cc1cccc(-n2c(=O)c3c(C)c(C)sc3n(CC(N)=O)c2=O)c1,inactive,
CC(=O)Nc1ccc(OCC(O)CN2CCN(c3ccccc3Cl)CC2)cc1 (stereo not given),inactive,
CC(C)=C(NC(=O)c1ccccc1)C(=O)N/N=C(\C)c1ccccc1O,inactive,
O=C(CCN1CCN(C/C=C/c2ccccc2)CC1)Nc1ccccc1Cl,inactive,
CCN1CCC(O)(/C=C/c2ccc(C)cc2)C(C(=O)/C=C/c2ccc(C)cc2)C1 (stereo not given),14.1 µM (active),
CCCc1nc(NCc2ccc3c(c2)OCO3)c2nnn(Cc3ccccc3Cl)c2n1,inactive,
COc1cc(O)c2c(=O)c3c(O)c(O)ccc3oc2c1OC,inactive,
CC(C)(CNC(=O)c1ccc(Cl)c(S(=O)(=O)N2CCc3ccccc3C2)c1)N1CCOCC1,7.08 µM (active),
C[C@@H]1ON(C)[C@H]2C[C@H]3c4cc(N5CCN(C)CC5)ccc4CCN3C(=O)[C@@H]12,inactive,
COc1cccc(CNc2nc3nc4c(c(=O)n3[nH]2)CCC4)c1,inactive,
CC(=O)Nc1ccc(NC(=O)CSc2nnc(C3CC3)n2-c2ccccc2)cc1,inactive,
S=c1nc2ccccc2c2nc(-c3cccnc3)[nH]n12,inactive,
CCN(CC)CCNC(=O)Cn1cnc2sc(C)c(S(=O)(=O)N3CCOCC3)c2c1=O,inactive,
CN(C(=O)c1cccc(NC(=O)Cc2ccc(NC(=O)C3CCN(C(=O)C4CCCCC4)CC3)cc2)c1)C1CCC1,,-11.4% [at 8.37 µM] (inactive)
CCCCNC(=O)N(O)C1N(/N=C/c2ccccc2O)C(=S)SC1(C)C (stereo not given),7.08 µM (active),
Cc1n[nH]c(=O)c2c(NC(=O)COC(=O)c3ncc(Cl)c(Cl)c3Cl)oc(C)c12,inactive,
CCN(CC)S(=O)(=O)c1ccc(N(C)Cc2ccc(C(F)(F)F)cc2)nc1,14.1 µM (active),
COc1ccc(S(=O)(=O)N2CCOC2CNC(=O)C(=O)NCc2ccncc2)cc1C (stereo not given),inactive,
CN1CCN(S(=O)(=O)c2cccc(C(=O)N3CCc4ccccc43)c2)CC1,inactive,
COCOc1cc(O)c(C(=O)/C=C/c2ccc(OCOC)c(OCOC)c2)c(OCOC)c1,7.94 µM (active),
O=C(CSc1nc2[nH]ncc2c(=O)[nH]1)Nc1ccc(F)cc1,inactive,
Cc1ccc(NC(=O)C(C)Sc2nnc(C3CC3)n2C2CC2)cc1S(=O)(=O)N1CCOCC1 (stereo not given),inactive,
Nc1ncnc2c1cnn2C1CC(O)C(CO)O1 (stereo not given),inactive,
